Screening results as filed in PubChem BioAssay.
Hits are enriched below; roughly 3.2% of the tested compounds scored in any of these assays.
PMP22 txn – PMP22 gene transcription modulation; S16 Pmp22-F2sN Schwann cells, FLuc/NLuc coincidence luminescence, 24 h; Potency, µM (series often up to 57.5 µM), for inactives: top-dose activity change, negative = inhibition, hits mostly inhibitors; 43,000 tested, 2% active; AID 1508649; active = clear falling dose curves in both reporters; inconclusive = both reporters move, but less clearly or upward; inactive = either reporter flat; the % is the NLuc reporter signal
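S16 Schwann cells carrying FLuc/NLuc coincidence reporter in the Pmp22 3' UTR treated with compound 24 h at 37C; FLuc then NLuc luminescence read sequentially by dual-luciferase reagents.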
p53null 32C tox – selectivity test: cytotoxicity in p53 null cells, permissive temperature; H1299-neo p53 null cells, ATP luminescence, 24 h, 32C; Potency, µM (top dose mostly 46.1 µM), inactives show top-dose activity change, negative = cytotoxicity, most hits filed as cytotoxic; 55,000 tested, 0.62% active; AID 903;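 note: 0% = DMSO only and -100% = full killing by 100 µM tamoxifen; nearly all actives have a fitted effect of over 55% in size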
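H1299-neo (p53-null) cells, 600/well, were pre-incubated overnight at 37C, then exposed to compounds at up to 46 uM for 24 hr at 32C. Viability was measured as ATP content by luminescence, and AC50 values came from Hill fits.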
p53null 39C kill – selectivity test: cytotoxicity in p53 null cells, nonpermissive temperature. H1299 p53-null (neo) cells, 39C, ATPlite viability, 24 h. Potency, µM (doses to about 46.1 µM), without a hit: at the top dose activity, negative = cell killing, actives largely listed as cytotoxic. 55,000 tested, 0.97% active. AID 904;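 note: 0% = DMSO only and -100% = full killing by 100 µM tamoxifen; nearly all actives have a fitted effect of over 50% in size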
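Temperature-shift cytotoxicity format: compound titrations on p53-null or A138V-expressing H1299 cells held 24 hr at 39C, cell ATP then measured, AC50 from Hill model.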
S16 F2sN tox – cytotoxicity in S16 Pmp22-F2sN Schwann cells; S16 Pmp22-F2sN Schwann cells (luciferase reporters placed in the Pmp22 gene) viability, CellTiter-Glo, 24 h; 43,000 tested, 0.48% active; Potency, µM (highest dose often 57.5 µM), inactives show top-dose activity change, negative = cytotoxicity, hits mostly cytotoxic; AID 1508642; note: nearly all actives have a fitted effect of over 65% in size
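Rat S16 Schwann reporter line, 24 h treatment with library compounds delivered at 23 nL per well. Cell viability by CellTiter-Glo luminescence.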
mTORC1 inh – inhibitors of mTORC1 signaling in Tsc2-/- p53-/- MEF cells; Tsc2-/- p53-/- MEF, phospho-rpS6 immunofluorescence/PI, 24 h; Potency, µM (series often up to 38.3 µM), without a hit: at the highest dose activity change, negative = inhibition, hits mostly inhibitors; 44,000 tested, 0.78% active;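 note: plate controls were DMSO for no effect and rapamycin for full effect; nearly all actives have a fitted effect of over 50% in size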
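Cell-based qHTS: Tsc2-/- p53-/- MEF, 24 h cpd, 37 °C; fix/perm, anti-phospho-S6 Alexa-488 + PI; Acumen 488 nm scan; pS6/PI ratio, % positive cells; rapamycin 7.5 nM = inhibition ref; PI count = viability.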
* hit, by the source's call; u = inconclusive; x = no result shown; [ ] = dose if it differs, or a comment. Unless noted, calls come from the whole dose curve; as a rule, active = well fitted curve in the direction sought with a large enough effect; inconclusive = small, poorly fitted or top-dose-only effect, or another doubt; inactive = no such curve, though single readings can be large; an effect the other way counts as inactive or inconclusive. Unless noted, % is set by controls: 0 for no effect and ±100 for the full control effect; potency is the fitted concentration of half-maximal effect.

SMILES | PMP22 txn | p53null 32C tox | p53null 39C kill | S16 F2sN tox | mTORC1 inh
Cc1cccc(-n2ncc3c(N4CCCC(C)C4)ncnc32)c1 (configuration not stated) | u | 3.16µM* | 2µM* | -0.2% | 0.6%
Cc1ccc(-n2ncc3c(N(C)Cc4ccccc4)ncnc32)cc1 | -2.6% | 12.6µM* | 20.1% | 4.3% | 11.8%
Cc1cc(C)cc(NCc2nnc3n2CCCCC3)c1 | -14.6% | -0.9% | 0.3% | -1.1% | -25.8%
Cc1ccc(OCCSc2nc(-c3ccccc3C)nc3cc(=O)[nH]n23)cc1Cl | u | -6.5% | 25.1µM* | u | -2.2%
Cc1nnc(N2CCC(C(=O)NCCc3ccccc3Cl)CC2)c2nn(-c3ccccc3)c(C)c12 | u | u | 10µM* | 35.5µM* | -8.3%
CC(C)n1c(/C=C/c2ccccc2)nc2ccccc21 | x | u | 4.3%[1.84 µM] | x | x
CCCCS(=O)(=O)c1oc(-c2ccc(F)cc2)nc1S(=O)(=O)c1ccc(C)cc1 | 8.43µM* | 15.8µM* | u | u | 4.14µM*
COc1cc(OC)cc(C(=O)Nc2ccc(S(=O)(=O)Nc3cc(C)nc(C)n3)cc2)c1 | 30.4% | -1.3% | 5.6% | 1.3% | -3.4%
Cn1cc(S(=O)(=O)CC(=O)Nc2ccc3c(c2)OCCO3)c2ccccc21 | x | u | 28.2µM* | x | x
CC(=O)N1c2ccc(S(=O)(=O)NCC3CCC(C(=O)Nc4ccc(F)cc4)CC3)cc2CC1C (configuration not stated) | u | 16.4% | 14.6% | 14.1µM* | -8.0%
COc1ccc(NC(=O)Cn2c(SCc3ccc(C)cc3)nc3cccnc32)cc1OC | u | 3.55µM* | 5.01µM* | -18.3% | -19.5%
COc1ccc(C(=O)Nc2noc3ccccc23)cc1 | 10.4% | 3.16µM* | 6.31µM* | 11.2% | 3.4%
COc1cc(/C=N/O)ccc1OCc1ccc(C(=O)O)cc1 | x | 12.6µM* | 8.91µM* | x | x
CC(C)Cc1nn2cc(-c3cccc(Br)c3)nc2s1 | u | 12.6µM* | 15.8µM* | -4.0% | -5.5%
Cc1nc(CC(=O)Nc2ccc(C)c(C)c2)cs1 | 3.0% | -7.8% | -19.0% | 2.2% | 3.9%
COc1ccccc1C(=O)Nc1nc2ccc(S(=O)(=O)N3CCCC3)cc2s1 | 9.4% | 1.8% | -3.8% | -3.9% | u
Cc1ccc(-c2nc3n(n2)Cc2ccccc2-3)cc1 | x | 8.91µM* | u | x | x
NC(=O)CSc1nnnn1-c1cccc(O)c1 | -1.9% | -6.7% | 14.3% | -0.1% | -1.8%
COc1ccccc1CCNC(=O)C1CCN(c2nc3ccccc3nc2C(F)(F)F)CC1 | -17.4% | -0.8% | -17.9% | u | 4.1%
CCCn1c2ccccc2c2cnn(CC(=O)Nc3cccc(C(=O)OCC)c3)c(=O)c21 | -13.0% | -6.2% | 3.5% | 0.0% | -12.2%
O=C(N/N=C/c1cccs1)c1ccc2c(c1)OCO2 | x | 2.82µM* | -19.3%[1.84 µM] | x | x
CCOc1ccccc1CNC(=O)C1CCN(c2nnc(C)c3c(C)n(-c4ccc(C)cc4)nc23)CC1 | u | u | 15.8µM* | u | -12.7%
Cc1cccc(NC(=O)Cn2cc(C(=O)C3CCCCC3)c3ccccc32)c1C | 10µM* | 7.2% | -25.8% | u | -12.4%
CC(C)CNC(=S)N1CCC(NC(=O)C23CC4CC(CC(C4)C2)C3)CC1 | x | 1.0% | 25.3% | x | x
COc1ccc(CNC(=O)c2ccc3nc(C(C)C)oc3c2)cc1OC | u | -2.1% | 0.6% | 28.2µM* | 0.0%
CCOC(=O)c1c(C)[nH]c(C)c1S(=O)(=O)N1CCC(C(=O)Nc2ccc(C)cn2)CC1 | 4.1% | 0.7% | -14.0% | 13.2% | 2.8%
CCCCn1c(=O)c2oc3ccccc3c2n(CC(=O)Nc2cc(C)ccc2C)c1=O | u | -0.2% | -1.3% | -0.2% | -5.0%
